Structures are written as SMILES. Records with an inconclusive call do not appear. Active and inactive are the calls of the source. Unless noted, calls follow the shape of the dose curve; as a rule, active = well fitted inhibition curve with a large enough effect; inconclusive = small, poorly fitted or top-dose-only effect; inactive = no such curve, though single readings can be large or run the other way.

Experiment [1] is described as follows: qHTS profiling of the MIPE4 collection as inhibitors of Plasmodium falciparum (DD2) proliferation (AID 743345; call rule not given here). Conditions: P. falciparum Dd2 in erythrocytes, SYBR Green DNA, 72 h; at 28.5 µM (top of the series) unless noted. An outline of the steps:
(§1)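 Parasite DNA was quantified by SYBR Green I fluorescence (ex 485, em 535 nm) after overnight lysis in saponin/Triton buffer at room temperature. Cultures at 0.3% parasitemia and 2.5% hematocrit were first exposed to compound for 72 h at 37 C; signals were normalised to artemisinin (0.29 uM) and vehicle wells.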

Experiment [2] can be described thus: qHTS profiling of the MIPE4 collection as inhibitors of Plasmodium falciparum (DD2) proliferation (Rep 2) (AID 743346; call rule not given here). As to conditions: P. falciparum Dd2 in erythrocytes, SYBR Green DNA, 72 h; at 28.5 µM (top of the series) unless noted. The method, boiled down: as §1
Experiment [3] is described as follows: qHTS profiling of the MIPE4 collection as inhibitors of Plasmodium falciparum (HB3) proliferation (AID 743347; call rule not given here;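 also: plate controls were DMSO vehicle wells for no effect and artemisinin wells for full effect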). Conditions: P. falciparum HB3 in erythrocytes, SYBR Green DNA, 72 h; at 28.5 µM (top of the series) unless noted. An outline of the steps:
as §1
(In general: qHTS replaces the single test concentration by a dilution series.)

Experiment [4] is described as follows: High-throughput drug toxicity screening in the BPDCN cell line Gen2.2 (AID 1224824; call rule not given here;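 also: cells exposed to compounds for 48 h before reading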). As to conditions: Gen2.2 BPDCN cells; at 45.8 µM (top of the series) unless noted. An outline of the steps: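 CellTiter-Glo luminescence after 48 h compound exposure of Gen2.2 cells; percent activity set with DMSO as 100% and bortezomib (9.2 uM final) as 0%. Cells seeded at 500 per well, RPMI + 10% FBS, 37 °C.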

Experiment [5] is described as follows: High-throughput drug toxicity screening in the BPDCN cell line Cal-1 (AID 1224825; call rule not given here). As to conditions: Cal-1 BPDCN cell viability, qHTS; at 45.8 µM (top of the series) unless noted. The method, boiled down: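 CellTiter-Glo luminescence after 48 h compound exposure; percent activity scaled with DMSO as 100% and bortezomib (9.2 uM final) as 0%. Cal-1 cells seeded at 500/well in RPMI, 10% FBS, no phenol red.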

Experiment [6] can be described thus: qHTS assay for measurement of the activity of small molecule inhibitors on Zika virus induced Caspase-3 activity in human astrocytoma cells (AID 1224859).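 Also: plate controls were ZIKV-infected untreated cells for no effect and uninfected cells for full effect.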 An outline of the steps:
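Human SNB-19 astrocytoma cells in RPMI 1640 with 10% FBS receive compound one hour ahead of Zika virus at 2 FFU/cell. After 6 h infection, caspase-3/7 activity is detected by Caspase-Glo luminescence.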

Experiment [7] can be described thus: qHTS Screen of the MIPE 4.0 Collection Against Ewings Sarcoma (RDES) (AID 1259252). Also: nearly all actives have a fitted effect of over 35% in size. Also: potency is read from the fitted curve at half-maximal effect. An outline of the steps: (§2)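 Dose series incubated 48 h with cells in RPMI plus 5% FBS, glutamine and penicillin/streptomycin; cell viability then quantified via CellTiter-Glo.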
Experiment [8] in a line: qHTS Screen of the MIPE 4.0 Collection Against Ewings Sarcoma (TC71) (AID 1259253). Also: nearly all actives have a fitted effect of over 40% in size. Also: potency is read from the fitted curve at half-maximal effect. The method, boiled down:
as §2

A short description of experiment [9]: qHTS Screen of the MIPE 4.0 Collection Against Ewings Sarcoma (EW8) (AID 1259255). Also: nearly all actives have a fitted effect of over 35% in size. Also: potency is read from the fitted curve at half-maximal effect.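 As to viability: 100% = DMSO-treated cells and 0% = medium-only wells without cells.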 An outline of the steps:
as §2

A short description of experiment [10]: qHTS assay for measurement of the activity of small molecule inhibitors on Zika virus induced Caspase-3 activity in human iPSC derived neural progenitor cells (hNPCs) (AID 1224857). Also: % of control where 0% means no effect; nearly all actives have a fitted effect of over 65% in size. The method, boiled down: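 Pretreat hNPCs with compound 1 h; infect ZIKV 2 FFU/cell; 6 h 37 C, 5% CO2; Caspase-Glo 3/7, 30 min RT; luminescence; normalize to no-virus and virus-only wells.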

Turning to `N#CNC(=NCCCCCCOc1ccc(Cl)cc1)Nc1ccncc1`, the parasite growth remaining, % of DMSO control (lower = more inhibition) in experiment [1] came out at 35.9%. For the same compound, in [2], the parasite growth, % of control (lower = inhibition) came to 28%. The growth, % of control in [3] turned out to be 3.38%. Also, the cell viability, % of control (lower = more cytotoxic) in experiment [4] is 25.6%. In experiment [5], the viability (% of control) was found to be 2.53%. In addition, the Potency result in experiment [6] and in experiment [7] was “inactive” each time. Besides, the Potency in experiment [8] was 0.0013 µM (active); in [9], 0.003 µM (active).
`CC(=O)ON=C1C(c2c(O)[nH]c3cc(Br)ccc23)=Nc2ccccc21`: in experiment [1], the parasite growth remaining, % of DMSO control (lower = more inhibition) is 6.76%. In addition, the parasite growth, % of control (lower = inhibition) in experiment [2] is 6.05%. Also, the growth, % of control in experiment [3] was determined as 2.46%. Moreover, in experiment [4], the cell viability, % of control (lower = more cytotoxic) was found to be 129%. In addition, in [5], the viability (% of control) turned out to be 17.5%. Also, the Potency in experiment [7] was 2.96 µM (active); in experiment [8] it was 9.35 µM (active); in experiment [9], 7.43 µM (active).
`COc1ccc2cc([S+]([O-])Cc3ncc(C)c(OC)c3C)nc2c1`: the parasite growth remaining, % of DMSO control (lower = more inhibition) in [1] is 87.1%. For the same compound, the parasite growth, % of control (lower = inhibition) in [2] came out at 61.5%. Also, the growth, % of control in [3] is 41.2%. The cell viability, % of control (lower = more cytotoxic) in [4] was determined as 70.5%. The viability (% of control) in experiment [5] came out at 107%. Besides, the Potency result in experiment [7], in experiment [8] and in experiment [9] was “inactive” each time.
As to `COc1cc(C=CC(=O)CC(=O)C=Cc2ccc(O)c(OC)c2)ccc1O`, in [1], the parasite growth remaining, % of DMSO control (lower = more inhibition) was determined as 7.94% [at 57.5 µM]. For the same compound, in experiment [2], the parasite growth, % of control (lower = inhibition) was 16.5% [at 57.5 µM]. The compound also registered a growth, % of control in experiment [3] of 2.99% [at 57.5 µM]. The cell viability, % of control (lower = more cytotoxic) in [4] amounted to 5.74% [at 92.2 µM]. For the same compound, the viability (% of control) in experiment [5] stood at 5.08% [at 92.2 µM]. Further, the Potency result in experiment [6] was “inactive”. Moreover, the figures for the Potency in [7], in experiment [8] and in experiment [9] were 7.62 µM (active), 21.5 µM (active) and 6.05 µM (active), respectively.
For the compound `O=C(O)C=Cc1ccc(Cn2ccnc2)cc1`, the parasite growth remaining, % of DMSO control (lower = more inhibition) in experiment [1] stood at 100%. Further, the parasite growth, % of control (lower = inhibition) in experiment [2] was 96.2%. In [3], this compound displayed a growth, % of control of 95.1%. The cell viability, % of control (lower = more cytotoxic) in experiment [4] amounted to 243%. For the same compound, the viability (% of control) in [5] is 124%. For the same compound, the Potency entry in experiment [6], in experiment [7], in experiment [8] and in experiment [9] was “inactive” each time.
With `COc1ccc(S(=O)(=O)Nc2cc(-c3c(O)ccc4ccccc34)c(O)c3ccccc23)cc1`, in [1], the parasite growth remaining, % of DMSO control (lower = more inhibition) amounted to 94.7%. For the same compound, in [2], the parasite growth, % of control (lower = inhibition) stood at 23.7%. The growth, % of control in experiment [3] came to 49.9%. Also, the cell viability, % of control (lower = more cytotoxic) in experiment [4] is 5.48%. Also, the viability (% of control) in experiment [5] came to 3.97%. Moreover, the Potency entry in experiment [6] is “inactive”. The Potency was 16.6 µM (active) in [7], 10.5 µM (active) in experiment [8] and 4.18 µM (active) in [9].
As to `OCCNC1CCCc2c1[nH]c1ccc(-c3ccccc3)cc21` (stereo unspecified), in experiment [1], the parasite growth remaining, % of DMSO control (lower = more inhibition) was determined as 15.7%. Besides, the parasite growth, % of control (lower = inhibition) in experiment [2] was 13.3%. This compound also registered a growth, % of control in [3] of 3.72%. Besides, the viability (% of control) in experiment [5] came to 0.798%. The Potency result in experiment [10] and in experiment [6] was “inactive” throughout. For the same compound, the Potency in experiment [7] is 26.4 µM (active); in experiment [8], 20.9 µM (active); in experiment [9] it was 23.5 µM (active).
Regarding `CCC(C=C[C@@H]1OC(=O)C=C[C@H]1C)=C[C@H](C)CC=CC(C)=C[C@@H](C)C(=O)[C@@H](C)[C@H](O)[C@@H](C)CC(C)=CC(=O)O`, the parasite growth remaining, % of DMSO control (lower = more inhibition) in [1] came to 97.4% [at 1.06 µM]. Further, the parasite growth, % of control (lower = inhibition) in experiment [2] came out at 106% [at 1.06 µM]. In experiment [5], the viability (% of control) was 5.92% [at 1.72 µM]. Also, the results for the activity change, negative = inhibition in experiment [10] and in [6] were 14.9% [at 1.73 µM] (inactive) and 5.61% [at 1.73 µM] (inactive), respectively. Moreover, the Potency in experiment [8] is 0.022 µM (active); in [9], 0.0156 µM (active).
Consider `CC(Oc1ccc(O)cc1)(P(=O)(O)O)P(=O)(O)O`, for which the parasite growth remaining, % of DMSO control (lower = more inhibition) in [1] was 101%. Also, the parasite growth, % of control (lower = inhibition) in experiment [2] was found to be 64.2%. This compound also registered a growth, % of control in experiment [3] of 98.7%. Besides, in [5], the viability (% of control) came to 107%. Besides, the Potency entry in [10], in [7], in experiment [8] and in experiment [9] was “inactive” throughout.
